Laboratory results as given in PubChem BioAssay (NCI).
Compounds without any hit were thinned out: in the full panel of roughly 79,000, 15% have a hit. The source made the active and inactive calls. No stated cut-off is given here; in the data, active means growth inhibition above about 70%; inactive means the rest.

Tests used:
[1] = NCI Yeast Anticancer Drug Screen. Data for the wt1 strain (AID 149);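 further: 0% = growth of vehicle-treated wt1 cultures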; conditions: S. cerevisiae wt1 strain (SPY 50644) growth inhibition, hits give high values
Method in brief: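 Growth inhibition read against vehicle controls after compound exposure of the wt1 yeast strain.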

[2] = NCI Yeast Anticancer Drug Screen. Data for the rad50EPP+ strain (AID 151);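 further: 0% = growth of vehicle-treated control cultures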; conditions: S. cerevisiae rad50 mutant strain, hits give high values
Method in brief: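 Measured: growth inhibition of rad50EPP+ yeast. Reference: vehicle-treated controls. Screen uses strains with defined genetic alterations in DNA damage repair or cell cycle control.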

[3] = NCI Yeast Anticancer Drug Screen. Data for the mgt1 strain (AID 153); conditions: S. cerevisiae mgt1 mutant growth inhibition, hits give high values
Method in brief: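 Compounds were applied to mgt1 mutant yeast, and growth was then compared against vehicle-treated control cultures to give percent inhibition.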

[4] = NCI Yeast Anticancer Drug Screen. Data for the rad50 strain (AID 155);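 further: 0% = growth of vehicle-only cultures of the same strain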; conditions: S. cerevisiae rad50 strain growth inhibition, hits give high values
Method in brief: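 Readout: growth inhibition relative to vehicle-treated cultures. Compound exposure was carried out in a genetically defined yeast strain deficient in DNA damage repair.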

[5] = NCI Yeast Anticancer Drug Screen. Data for the mec2-1 strain (AID 157); conditions: S. cerevisiae mec2-1 strain, hits give high values
Method in brief: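 Compounds were applied to mec2-1 yeast cells. Their growth was then compared with that of vehicle-treated cultures to give growth inhibition.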

[6] = NCI Yeast Anticancer Drug Screen. Data for the rad14 strain (AID 159);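 further: 0% = growth of vehicle-treated control cultures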; conditions: S. cerevisiae rad14 strain growth inhibition, hits give high values
Method in brief: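 Growth inhibition vs vehicle controls; genetically altered yeast strain (DNA damage repair defect) treated with test compounds.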

[7] = NCI Yeast Anticancer Drug Screen. Data for the sgs1 mgt1 strain (AID 161);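 further: 0% = growth of cultures given vehicle only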; conditions: S. cerevisiae sgs1 mgt1 strain, hits give high values
Method in brief: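 This yeast growth screen uses a strain with defined DNA-repair lesions; compound-treated growth is compared with vehicle-treated growth.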

[8] = NCI Yeast Anticancer Drug Screen. Data for the CLN2oe strain (AID 163);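 further: 0% = growth of vehicle-only control cultures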; conditions: S. cerevisiae CLN2oe strain, hits give high values
Method in brief: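 Cells of an engineered yeast line with disturbed cell-cycle regulation are treated with compound. Inhibition of growth is then calculated relative to the vehicle-treated reference.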

[9] = NCI Yeast Anticancer Drug Screen. Data for the cln2 rad14 strain (AID 165);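 further: 0% = growth equal to vehicle treated cultures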; conditions: S. cerevisiae cln2 rad14 strain, hits give high values
Method in brief: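 Strain: cln2 rad14 yeast, altered in cell cycle control and DNA damage repair. Read-out: growth inhibition vs vehicle.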

[10] = NCI Yeast Anticancer Drug Screen. Data for the bub3 strain (AID 167); conditions: S. cerevisiae bub3 mutant strain, hits give high values
Method in brief: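 Readout: yeast growth inhibition, expressed relative to vehicle-only wells. The test organism is a mutant strain from a panel with lesions in DNA repair or checkpoint genes.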

[11] = NCI Yeast Anticancer Drug Screen. Data for the wt2 strain (AID 169);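 further: 0% = growth of vehicle-treated yeast cultures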; conditions: S. cerevisiae wt2 strain growth inhibition, hits give high values
Method in brief: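 Growth of compound-treated yeast is measured and expressed as inhibition relative to vehicle-only controls.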

[12] = NCI Yeast Anticancer Drug Screen. Data for the sgs1 strain (AID 173);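 further: 0% = growth of vehicle-only control cultures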; conditions: S. cerevisiae sgs1 mutant, hits give high values
Method in brief: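 Strain with an altered DNA repair or cell cycle pathway exposed to compound. Growth then measured. Value = inhibition versus vehicle control.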

[13] = NCI Yeast Anticancer Drug Screen. Data for the rad18 strain (AID 177); conditions: S. cerevisiae rad18 mutant growth inhibition, hits give high values
Method in brief: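 DNA-repair-defective yeast; compound treatment; growth inhibition scored against vehicle.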

[14] = NCI Yeast Anticancer Drug Screen. Data for the mlh1 strain (AID 171);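 further: 0% = growth of vehicle-treated control cultures of the same strain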; conditions: S. cerevisiae mlh1 strain growth inhibition, hits give high values
Method in brief: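 Test agents were incubated with yeast bearing a defined DNA damage repair or cell cycle control alteration; values are growth inhibition normalised to vehicle-treated cultures.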

[15] = NCI Yeast Anticancer Drug Screen. Data for the mlh1 rad18 strain (AID 175); conditions: S. cerevisiae mlh1 rad18 strain growth inhibition, hits give high values
Method in brief: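 A repair-deficient yeast strain is exposed to test compound, and growth is scored relative to vehicle-treated controls.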

[16] = at 5.0 µM (retest, dose inferred, filed as 0.5)
[17] = at 50.0 µM (retest, dose inferred, filed as 5.0)

Measured: growth inhibition

CN(C)CCn1c2ccccc2c2nc3cc4ccccc4cc3nc21
inactive: [1]; at 1.2 µM 15% | [1]; at 3.7 µM 23% | [1]; at 11.0 µM 28% | [2]; at 1.2 µM 0% | [2]; at 3.7 µM 38% | [3]; at 1.2 µM -2% | [3]; at 3.7 µM 4% | [3]; at 11.0 µM 14% | [3]; at 33.0 µM 69% | [4]; at 1.2 µM 12% | [4]; at 3.7 µM 34% | [4]; [16] 48% | [5]; at 1.2 µM -18% | [5]; at 3.7 µM -10% | [5]; [16] 26% | [5]; at 11.0 µM 14% | [6]; at 1.2 µM -4% | [6]; at 3.7 µM 7% | [6]; at 11.0 µM 28% | [7]; [16] 10% | [8]; at 1.2 µM 0% | [8]; at 3.7 µM 3% | [8]; at 11.0 µM 21% | [8]; at 33.0 µM 57% | [9]; [16] 30% | [10]; at 1.2 µM -13% | [10]; at 3.7 µM 10% | [10]; [16] 13% | [10]; at 11.0 µM 3% | [11]; at 1.2 µM 18% | [11]; at 3.7 µM 15% | [11]; at 11.0 µM 27% | [12]; at 1.2 µM -2% | [12]; at 3.7 µM 5% | [12]; at 11.0 µM 25% | [13]; at 1.2 µM -11% | [13]; at 3.7 µM -10% | [13]; at 11.0 µM 11%
active: [1]; at 33.0 µM 78% | [1]; at 100.0 µM 98% | [2]; at 11.0 µM 88% | [2]; at 33.0 µM 94% | [2]; at 100.0 µM 97% | [3]; at 100.0 µM 98% | [4]; at 11.0 µM 85% | [4]; at 33.0 µM 95% | [4]; [17] 95% | [4]; at 50.0 µM 89% | [4]; at 100.0 µM 98% | [5]; at 33.0 µM 70% | [5]; [17] 99% | [5]; at 50.0 µM 86.6% | [5]; at 100.0 µM 98% | [6]; at 33.0 µM 80% | [6]; at 100.0 µM 99% | [7]; [17] 91% | [7]; at 50.0 µM 88% | [8]; at 100.0 µM 98% | [9]; [17] 94% | [9]; at 50.0 µM 84.3% | [10]; at 33.0 µM 72% | [10]; [17] 95% | [10]; at 50.0 µM 87.6% | [10]; at 100.0 µM 98% | [11]; at 33.0 µM 77% | [11]; at 100.0 µM 98% | [12]; at 33.0 µM 85% | [12]; at 100.0 µM 98% | [13]; at 33.0 µM 87% | [13]; at 100.0 µM 98%

O=S(=O)(O)c1ccc2c(N=Nc3c(O)ccc4ccccc34)cccc2c1
active: [1]; at 100.0 µM 71% | [4]; at 33.0 µM 71% | [4]; [17] 82% | [4]; at 50.0 µM 91.8% | [4]; at 100.0 µM 85% | [5]; at 50.0 µM 83.3% | [5]; at 100.0 µM 84% | [6]; at 100.0 µM 80% | [7]; [17] 70% | [7]; at 50.0 µM 83.2% | [10]; at 50.0 µM 93.8% | [10]; at 100.0 µM 75% | [11]; at 100.0 µM 74% | [14]; at 100.0 µM 70% | [12]; at 100.0 µM 77% | [15]; [17] 80% | [15]; at 50.0 µM 87.9% | [13]; at 11.0 µM 77% | [13]; at 33.0 µM 87% | [13]; at 100.0 µM 92%
inactive: [1]; at 1.2 µM 0% | [1]; at 3.7 µM 1% | [1]; at 11.0 µM 21% | [1]; at 33.0 µM 50% | [2]; at 1.2 µM -3% | [2]; at 3.7 µM -1% | [2]; at 11.0 µM 17% | [2]; at 33.0 µM 35% | [2]; at 100.0 µM 39% | [3]; at 1.2 µM 0% | [3]; at 3.7 µM 0% | [3]; at 11.0 µM 12% | [3]; at 33.0 µM 37% | [3]; at 100.0 µM 66% | [4]; at 1.2 µM 4% | [4]; at 3.7 µM 14% | [4]; [16] 26% | [4]; at 11.0 µM 56% | [5]; at 1.2 µM 1% | [5]; at 3.7 µM 6% | [5]; [16] 3% | [5]; at 11.0 µM 20% | [5]; at 33.0 µM 38% | [5]; [17] 48% | [6]; at 1.2 µM 1% | [6]; at 3.7 µM 1% | [6]; at 11.0 µM 20% | [6]; at 33.0 µM 40% | [7]; [16] -1% | [9]; [16] 0% | [9]; [17] -11% | [9]; at 50.0 µM 32.5% | [10]; at 1.2 µM -2% | [10]; at 3.7 µM -1% | [10]; [16] 0% | [10]; at 11.0 µM 23% | [10]; at 33.0 µM 59% | [10]; [17] 55% | [11]; at 1.2 µM -1% | [11]; at 3.7 µM 0% | [11]; at 11.0 µM 13% | [11]; at 33.0 µM 37% | [14]; at 1.2 µM 4% | [14]; at 3.7 µM 4% | [14]; at 11.0 µM 17% | [14]; at 33.0 µM 4% | [12]; at 1.2 µM 2% | [12]; at 3.7 µM 11% | [12]; at 11.0 µM 47% | [12]; at 33.0 µM 67% | [15]; [16] 9% | [13]; at 1.2 µM 4% | [13]; at 3.7 µM 33%
